Mot1-301 SUMO: yeast Mot1-301 growth rescue at high temperature, primary screen, SUMOylation pathway inhibitor project, S. cerevisiae, ATP luminescence, 38.5C; S. cerevisiae Mot1-301 growth rescue; percent above DMSO median, 100 means doubled; growth rescue, % at 18.8 µM; 320,000 tested, 1% active; AID 2716, 2010;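 active = every valid replicate shows activation above 250% relative to neutral control wells; inactive = the rest, any valid replicate at or below 250%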
AI-2 QS mod: Vibrio harveyi AI-2 quorum sensing modulators, primary screen, JMH597 strain, luminescence/OD600 ratio | Vibrio harveyi JMH597 AI-2 luminescence/OD600 ratio, 9 h; active compounds read low; strain lacks LuxN and CqsS sensors; 0 = neutral-control median | activity change, % at 7.5 µM | 300,000 tested, 0.4% active | AID 2094, 2009; in the data active = activity change below about -75%, passing the limit was not always enough;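 note: luminescence divided by OD600 gain over 9 h not by final OD600 alone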
Bfl-1 A1 inh: caspase 3/7 activation in MEF A1-2A-BIM cells, primary screen, A1 inhibitor project, cell-based, luminescence, HTS | 330,000 tested, 0.066% active | AID 2462, 2010 | caspase activation, % (concentration not given with the values) | Caspase-Glo 3/7 luminescence, 3 h; percent of clofoctol response, vehicle zero;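 active = over half of replicate activation scores above 10%, or exactly half above 10 with the replicate mean above 10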
ARNT-TACC3 inh: disruptors of ARNT/TACC3 protein interaction, primary screen, biochemical, AlphaScreen, single concentration; AlphaScreen His-ARNT PAS-B/GST-TACC3 binding, luminescence; TACC3 fragment carries E629A point mutation; inhibition, % at 9.99 µM; 390,000 tested, 0.66% active; AID 623870, 2012;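 active = mean inhibition of replicates at least 50% and at least half of replicates each reaching 50%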
aDG glyco up: activators of alpha-DG glycosylation, primary screen, uHTS, Pro5-aDG cells, AlphaScreen | alpha-DG glycosylation AlphaScreen (IIH6); 0% Pro5, 100% B10-LARGE cell signal | activation, % at 10 µM | 360,000 tested, 0.22% active | AID 624168, 2012;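 active = activation of at least 8% versus controls, or a plate z-score of at least 8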;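 note: Pro5 are CHO cells carrying HIG-tagged alpha-DG that lacks glycosylation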
JMH597 growth rt: Vibrio harveyi growth inhibition, confirmation, counter-screen for AI-2 quorum sensing project, JMH597 strain, OD600 absorbance; shares compounds with AI-2 QS mod; 9 h; lacks LuxN and CqsS sensors; growth inhibition, % at 7.5 µM; 750 tested, 1% active; AID 2726, 2010;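 active = every replicate shows growth inhibition above 50%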
BB721 lum counter: luminescence inhibition in constitutive-on V. harveyi, confirmation, counter-screen for LuxS inhibitor project, strain BB721, luminescence readout | Vibrio harveyi BB721 luminescence, 9 h | AID 2727, 2010 | inhibition, % at 7.5 µM | 750 tested, 95% active | shares compounds with AI-2 QS mod;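 active = inhibition above about 80% in every replicate, not just on average, limit read from the data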
BB721 growth rt: growth inhibition of V. harveyi BB721, confirmation, cytotoxicity control for AI-2 quorum sensing inhibitors, strain BB721, absorbance OD600; Vibrio harveyi BB721 growth, 9 h; shares compounds with AI-2 QS mod; 750 tested, 3% active; AID 2728, 2010; growth inhibition, % at 7.5 µM;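 active = every replicate shows growth inhibition above 50%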
AI-2 QS JMH597: Vibrio harveyi AI-2 signaling luminescence modulation – JMH597 strain, confirmation. shares compounds with AI-2 QS mod. Vibrio harveyi JMH597 AI-2 quorum sensing luminescence, 9 h; luxN and CqsS knockout, AI-2 only. inhibition, % at 7.5 µM. 750 tested, 97% active. AID 2736, 2010;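 active = every replicate shows more than 75% inhibition of signal versus neutral control wells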
Yeast Mot1 SUMO: growth restoration of Mot1-301 yeast on galactose, dose response, SUMO pathway inhibitor project, whole organism, S. cerevisiae, ATP luminescence, cherry-picked samples. 2,300 tested, under 10 active. S. cerevisiae Mot1-301 galactose growth, 24 h; -100 = growth of slx-deleted rescue strain. growth activity, percent, % at 42 µM. shares compounds with Mot1-301 SUMO;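 active = Signal drops as the depositor expects, and the fitted half-maximal dose is no more than ten times the top valid tested dose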;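 note: more negative values mean stronger growth rescue toward the control strain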
Large screens that a line does not name were inactive (follow-up assays come after a bar, where shown). Compounds with a hit are over-represented: about 1.8% of the library has one in this group of screens.

Cc1ccsc1C(=O)C1CCCN(Cc2ccn[nH]2)C1 (stereo unspecified)	none
CN1C(=O)C(=Cc2cn(CC(=O)N3CCCCC3)c3ccccc23)C(=O)N(C)C1=O	none
Cc1ccc(-c2nc3ccccc3c(=O)n2-c2ccccn2)cc1	none
CCN(CC)CCCN=Cc1c(O)n(Cc2ccc(F)cc2)c(=O)[nH]c1=O	none (no result: ARNT-TACC3 inh)
C=CCOC(=O)C1C(C(=O)O)C2(Cl)C(Cl)=C(Cl)C1(Cl)C2(Cl)Cl (stereo unspecified)	none (no result: Mot1-301 SUMO, AI-2 QS mod, Bfl-1 A1 inh)
CCOC(=O)C1(CCc2ccccc2)CCN(Cc2cccc3c2OCO3)CC1	none
CCN1C[C@]2(C)CC[C@H](O)[C@]34C1[C@H](C[C@H]23)[C@@]1(O)C[C@H](OC)[C@H]2C[C@@H]4[C@@H]1C2O (stereo partly specified)	none (no result: AI-2 QS mod)
O=C(O)C1(c2ccc(Cl)cc2)CCC1	none (no result: Mot1-301 SUMO)
O=C(c1ccccc1)C(CN1CCCC1)c1ccccc1 (stereo unspecified)	Mot1-301 SUMO 560 | Yeast Mot1 SUMO inactive
CCC1(c2ccc(-c3ccccc3)cc2)C(=O)NC(=O)NC1=O	AI-2 QS mod -90 | JMH597 growth rt inactive | BB721 lum counter 98 | BB721 growth rt inactive | AI-2 QS JMH597 98
O=[N+]([O-])c1ccc(O)c([N+](=O)[O-])c1	none
Cc1cccc(N/N=C/c2c(O)[nH]c(=S)[nH]c2=O)c1	Mot1-301 SUMO 376 | Yeast Mot1 SUMO inactive
CCOP(=O)(OCC)C(NC(=O)c1cccc2ccccc12)C(Cl)(Cl)Cl (stereo unspecified)	none
Cc1c(C(=O)N2CCC3(CC2)OCCO3)oc2ccc(S(=O)(=O)N3CCCCC3)cc12	none (no result: ARNT-TACC3 inh)
O=C(O)C1C(C(=O)O)C2(Cl)C(Cl)=C(Cl)C1(Cl)C2(Cl)Cl (stereo unspecified)	Mot1-301 SUMO 400 (no result: AI-2 QS mod, ARNT-TACC3 inh) | Yeast Mot1 SUMO inactive
O=C(c1ccc(-c2ccccc2)cc1)C1CCCN(Cc2ccn[nH]2)C1 (stereo unspecified)	AI-2 QS mod -84 | JMH597 growth rt inactive | BB721 lum counter 84 | BB721 growth rt inactive | AI-2 QS JMH597 91
C=CCn1c(O)c(C(C)=Nc2ccc(NC(C)=O)cc2)c(=O)[nH]c1=O	none
O=c1[nH]c(O)c(N=Nc2cc([N+](=O)[O-])ccc2O)c(=O)[nH]1	Mot1-301 SUMO 649, ARNT-TACC3 inh 57 | Yeast Mot1 SUMO inactive
NC(=O)c1ccc(N=Nc2c(O)[nH]c(=O)[nH]c2=O)cc1	none (no result: ARNT-TACC3 inh, aDG glyco up)
COc1ccc(OC)c(N2C(=O)CC(=O)NC2=O)c1	none
Cc1nc2ccccc2c(=O)n1-n1cnnc1	none
CCC1(c2ccccc2)C(=O)NC(=O)NC1=O	none (no result: Mot1-301 SUMO, AI-2 QS mod, Bfl-1 A1 inh)
O=C(COC(=O)Cc1ccccc1)Nc1ccc(SC(F)F)cc1	AI-2 QS mod -91 | JMH597 growth rt inactive | BB721 lum counter 94 | BB721 growth rt inactive | AI-2 QS JMH597 99
COc1cc(/C=C/[N+](=O)[O-])ccc1OC(=O)c1cccnc1	Bfl-1 A1 inh 8.0
Cc1ccc(O)c(C)c1	Mot1-301 SUMO 389 (no result: AI-2 QS mod, ARNT-TACC3 inh) | Yeast Mot1 SUMO inactive
CCOP(=O)(OCC)C(NC(=O)c1cccc(C)c1)C(Cl)(Cl)Cl (stereo unspecified)	Mot1-301 SUMO 971 | Yeast Mot1 SUMO inactive
COC(=O)c1cn(C(=O)c2cccc3ccccc23)c2ccccc12	Mot1-301 SUMO 490 | Yeast Mot1 SUMO inactive
C=CCN=C(SCC(=O)c1ccc(Cl)cc1)c1c(O)n(C)c(=O)n(C)c1=O	none
Cc1nc2ccccc2c(=O)n1-c1c(Cl)cccc1Cl	none (no result: Mot1-301 SUMO, AI-2 QS mod, Bfl-1 A1 inh, ARNT-TACC3 inh)
C=C1C2C[C@@]3([C@@H]1O)[C@@H](C[C@@H]2O)[C@@]12C4[C@@H]3C[C@@H]1[C@@](C)(CC[C@@H]2O)CN4CC	Mot1-301 SUMO 405 (no result: AI-2 QS mod) | Yeast Mot1 SUMO inactive
C#CCN1C(=O)C2(C(C#N)=C(N)OC(C)=C2C(=O)OCc2ccccc2)c2ccccc21 (stereo unspecified)	none
CCOP(=O)(OCC)C(NC(=O)c1cccc([N+](=O)[O-])c1)C(Cl)(Cl)Cl (stereo unspecified)	Mot1-301 SUMO 710 (no result: ARNT-TACC3 inh) | Yeast Mot1 SUMO inactive
COc1ccc(-n2c(-c3ccccc3Br)nc3ccccc3c2=O)cc1	none
CN1C(=O)C(=Cc2cn(CC(=O)N3CCCC3)c3ccccc23)C(=O)N(C)C1=O	Mot1-301 SUMO active | Yeast Mot1 SUMO inactive
O=C1C=C2C=C[C@H]3C[C@]2(O1)[C@@H]1CCCCN13	none
OC[C@@H](O)CCl	Mot1-301 SUMO 360 (no result: ARNT-TACC3 inh, aDG glyco up) | Yeast Mot1 SUMO inactive
CC(=O)N1CC(=O)Nc2ccc(Cl)cc2C1c1ccccc1 (stereo unspecified)	Mot1-301 SUMO active | Yeast Mot1 SUMO inactive
Cc1ccc2c(c1)=C/C(=C\c1c(O)[nH]c(=S)[nH]c1=O)C(=O)N=2	none (no result: ARNT-TACC3 inh, aDG glyco up)
COc1ccc(Oc2cc(NC(=O)c3nn(C)cc3[N+](=O)[O-])cc([N+](=O)[O-])c2)cc1	Bfl-1 A1 inh 13
CC(=O)C1(c2ccccc2)CCNCC1	Mot1-301 SUMO 706 | Yeast Mot1 SUMO inactive
O=C(c1cc2cc(Cl)ccc2[nH]1)N1CCC2(CC1)OCCO2	AI-2 QS mod -84 | JMH597 growth rt inactive | BB721 lum counter 96 | BB721 growth rt inactive | AI-2 QS JMH597 98
CCC(C)/C=C(C)/C=C/C1=CC2=C(Cl)C(=O)C(C)(OC(C)=O)C(=O)C2=CO1 (stereo unspecified)	ARNT-TACC3 inh 49
